Drawing on PubChem BioAssay (NCATS), this text covers activity, negative = inhibition and Potency for 37 compounds.

Test [1] is described as follows: qHTS profiling for inhibitors of Plasmodium falciparum proliferation (AID 504749). Also: nearly all actives have a fitted effect of over 60% in size.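 As to activity, negative = inhibition: 0% = DMSO vehicle and full inhibition = artemisinin control.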 The note with it: P. falciparum in erythrocytes, SYBR Green DNA, 72 h. The essentials:
(§1)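 Three-day growth assay of blood-stage parasites in erythrocytes (0.3% parasitemia, 2.5% hematocrit) at 37 C, 5% CO2, quantified by SYBR Green DNA staining after overnight detergent lysis.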
For orientation: qHTS replaces the single test concentration by a dilution series.

In test [2] the test system is 3D7. Described as above. To be noted: P. falciparum in erythrocytes, SYBR Green DNA, 72 h; series mostly up to 28.7 µM. A digest of the protocol:
as §1

The subject of test [3] is 7G8. The test is described as above. To be noted: P. falciparum in erythrocytes, SYBR Green DNA, 72 h; series mostly up to 28.7 µM. The essentials: as §1
In test [4] the test system is AA1029. Described as above. To be noted: P. falciparum in erythrocytes, SYBR Green DNA, 72 h; series mostly up to 28.7 µM. A digest of the protocol:
as §1

Test [5] concerns AS120. The description is as above. The note with it: P. falciparum in erythrocytes, SYBR Green DNA, 72 h; series mostly up to 28.7 µM. A digest of the protocol:
as §1

[6] abbreviates: at 28.7 µM (top of the series), parasite line A.
[7] abbreviates: at 28.7 µM (top of the series), parasite line B.
Where [8] appears, read: at 12.8 µM (top of the series), parasite line A.
Setting [9] is: at 12.8 µM (top of the series), parasite line B.

Records with an inconclusive call do not appear. Unmarked numbers belong to inactive results. Active and inactive are the calls of the source. Calls follow the shape of the dose curve; as a rule, active = well fitted inhibition curve with a large enough effect; inconclusive = small, poorly fitted or top-dose-only effect; inactive = flat fitted curve, though single readings scatter.
Potency is read from the fitted curve at half-maximal effect.

Consider `COc1ccccc1N1CCN(CCCCNC(=O)c2ccc(-c3ccc(C(C)=O)cc3)cc2)CC1`, for which the activity, negative = inhibition in test [1] (setting [6]) is 15.8%; in test [1] (setting [7]) it was 20.5%. Also, the Potency entry in test [2], in test [4] and in test [5] was “inactive” in each case. Also, the Potency in test [3] is 12.6 µM (active).

For the compound `CC(C)Nc1cccnc1N1CCN(C(=O)c2cc3cc(NS(C)(=O)=O)ccc3[nH]2)CC1`, the activity, negative = inhibition is -10.7% in test [1] (setting [6]) and 24% in test [1] (setting [7]). Besides, the Potency result in test [2], in test [4] and in test [5] was “inactive” each time. Also, the Potency in test [3] is 12.6 µM (active).

With `Cc1cccc(C)c1NC(=O)c1ccccc1C(=O)O`, the values for the activity, negative = inhibition in test [1] (setting [6]) and in test [1] (setting [7]) were 19.5% and 8.59%, respectively. The Potency result in test [2], in test [3], in test [4] and in test [5] was “inactive” throughout.

`O=C(Nc1cccc(C2=NCCN2)c1)Nc1cccc(C2=NCCN2)c1`: the Potency was 8.91 µM (active) in test [1] (parasite line A); 11.2 µM (active) in test [1] (parasite line B); 10 µM (active) in test [2]; 0.398 µM (active) in test [3]; 7.08 µM (active) in test [4]; 2.82 µM (active) in test [5].

With `O=C(O)c1ccc(S(=O)(=O)N(Cl)Cl)cc1`, the activity, negative = inhibition in test [1] (setting [6]) was -4.58%; in test [1] (setting [7]), 5.75%. Also, the Potency entry in test [2], in test [3], in test [4] and in test [5] was “inactive” throughout.

Take `CC(=O)NO`: the activity, negative = inhibition in test [1] (setting [6]) is -5.99%; in test [1] (setting [7]), 17.5%. The Potency entry in test [2], in test [3], in test [4] and in test [5] was “inactive” in each case.

With `N=C(N)N1CCc2ccccc2C1`, the activity, negative = inhibition in test [1] (setting [6]) is 15.6%; in test [1] (setting [7]) it was 0.433%. The Potency result in test [2], in test [3], in test [4] and in test [5] was “inactive” throughout.

Consider `CCCCCCCCCCCCCC[N+](C)(C)Cc1ccccc1`, for which the Potency in test [1] (parasite line A) is 4.47 µM (active); in test [1] (parasite line B) it was 7.94 µM (active); in test [2] it was 3.55 µM (active); in test [3], 2.24 µM (active); in test [4], 6.31 µM (active); in test [5], 7.08 µM (active).

As to `CCOC(=O)[C@H](CCc1ccccc1)N[C@@H](C)C(=O)N1[C@H](C(=O)O)C[C@H]2CCCC[C@@H]21`, the activity, negative = inhibition in test [1] (setting [6]) is 8.44%; in test [1] (setting [7]) it was 4.83%. Further, the Potency result in test [2], in test [3], in test [4] and in test [5] was “inactive” throughout.

In the case of `CCC1Nc2cc(Cl)c(S(N)(=O)=O)cc2S(=O)(=O)N1` (configuration not stated), the activity, negative = inhibition in test [1] (setting [6]) is 11%; in test [1] (setting [7]) it was 6.74%. Further, the Potency entry in test [2], in test [3], in test [4] and in test [5] was “inactive” each time.

On to `CCCCNC(=O)NS(=O)(=O)c1ccc(N)cc1`, for which the activity, negative = inhibition was 5.61% in test [1] (setting [6]) and 12.3% in test [1] (setting [7]). The Potency entry in test [2], in test [3], in test [4] and in test [5] was “inactive” throughout.

As for `O=C1C(CCS(=O)c2ccccc2)C(=O)N(c2ccccc2)N1c1ccccc1` (configuration not stated), the activity, negative = inhibition in test [1] (setting [8]) was -4.48%; in test [1] (setting [9]) it was 5.16%. In addition, the Potency result in test [2], in test [3], in test [4] and in test [5] was “inactive” throughout.

With `CCCN(CCC)S(=O)(=O)c1ccc(C(=O)O)cc1`, the activity, negative = inhibition is 12.1% in test [1] (setting [6]) and 6% in test [1] (setting [7]). Moreover, the Potency result in test [2], in test [3], in test [4] and in test [5] was “inactive” in each case.

As to `CCc1oc2ccccc2c1C(=O)c1cc(I)c(O)c(I)c1`, the activity, negative = inhibition in test [1] (setting [6]) was -1.64%; in test [1] (setting [7]) it was -5.21%. The Potency entry in test [2], in test [3], in test [4] and in test [5] was “inactive” throughout.

Take `COc1cc(C(=O)N2CCCCCCC2)cc(OC)c1OC`: the activity, negative = inhibition is 22.3% in test [1] (setting [6]) and 22.7% in test [1] (setting [7]). For the same compound, the Potency entry in test [2], in test [3], in test [4] and in test [5] was “inactive” each time.

As to `CNCCc1ccccn1`, the values for the activity, negative = inhibition in test [1] (setting [8]) and in test [1] (setting [9]) were 6.01% and 8.04%, respectively. In addition, the Potency result in test [2], in test [3], in test [4] and in test [5] was “inactive” each time.

For `CCCCC(CC)COC(=O)c1ccc(N(C)C)cc1` (configuration not stated), the activity, negative = inhibition in test [1] (setting [6]) is 7.25%; in test [1] (setting [7]), -4.81%. For the same compound, the Potency result in test [2], in test [3], in test [4] and in test [5] was “inactive” throughout.

Consider `CCN(CC)CCNc1ccc(CO)c2sc3ccccc3c(=O)c12`, for which the Potency in test [1] (parasite line A) is 1.78 µM (active); in test [1] (parasite line B), 3.55 µM (active); in test [2], 2 µM (active); in test [3], 2 µM (active); in test [4] it was 2.24 µM (active); in test [5], 1 µM (active).

With `CC(=O)NCCCCCC(=O)O`, the activity, negative = inhibition in test [1] (setting [6]) is 7.94%; in test [1] (setting [7]) it was 13.3%. The Potency entry in test [2], in test [3], in test [4] and in test [5] was “inactive” throughout.

For the compound `Cc1cc(C)cc(OCC2CNC(=O)O2)c1` (configuration not stated), the activity, negative = inhibition in test [1] (setting [6]) was -4.76%; in test [1] (setting [7]), 4.34%. The Potency entry in test [2], in test [3], in test [4] and in test [5] was “inactive” in each case.

With `Cc1cccc(C)c1NC(=O)CN1CCCC1`, the values for the activity, negative = inhibition in test [1] (setting [6]) and in test [1] (setting [7]) were -5.07% and 5.99%, respectively. The Potency result in test [2], in test [3], in test [4] and in test [5] was “inactive” throughout.

On to `NCCNC(=O)c1ccc(Cl)cn1`, for which the activity, negative = inhibition in test [1] (setting [6]) was -3.24%; in test [1] (setting [7]) it was -5.67%. Moreover, the Potency entry in test [2], in test [3], in test [4] and in test [5] was “inactive” each time.

Take `CC(=O)Nc1ccc(OCC(O)CNC(C)C)cc1` (configuration not stated): the activity, negative = inhibition in test [1] (setting [6]) is 13.4%; in test [1] (setting [7]) it was 11.8%. The Potency result in test [2], in test [3], in test [4] and in test [5] was “inactive” in each case.

For the compound `CCCCCCCC/C=C\CCCCCCCCN`, the activity, negative = inhibition was 9.32% in test [1] (setting [6]) and 3.75% in test [1] (setting [7]). The Potency entry in test [2], in test [3], in test [4] and in test [5] was “inactive” throughout.

In the case of `CC(C)(C)NC[C@H](O)COc1cccc2c1CCCC2=O`, the results for the activity, negative = inhibition in test [1] (setting [8]) and in test [1] (setting [9]) were 5.04% and 7.33%, respectively. Also, the Potency entry in test [2], in test [3], in test [4] and in test [5] was “inactive” in each case.

In the case of `CCOc1ccc(NC(C)=O)cc1`, the results for the activity, negative = inhibition in test [1] (setting [6]) and in test [1] (setting [7]) were -9.23% and 8.77%, respectively. For the same compound, the Potency result in test [2], in test [3], in test [4] and in test [5] was “inactive” throughout.

In the case of `O=C(NCCc1c[nH]c2ccccc12)c1cccnc1`, the activity, negative = inhibition in test [1] (setting [6]) is 0.138%; in test [1] (setting [7]), 13.6%. The Potency entry in test [2], in test [3], in test [4] and in test [5] was “inactive” throughout.

Take `CC1(COc2ccc(CC3SC(=O)NC3=O)cc2)CCCCC1` (configuration not stated): the activity, negative = inhibition in test [1] (setting [6]) is 11%; in test [1] (setting [7]) it was -0.436%. In addition, the Potency result in test [2], in test [3], in test [4] and in test [5] was “inactive” in each case.

As for `CCCCN=C(N)N=C(N)N`, the activity, negative = inhibition is -1.88% in test [1] (setting [6]) and 0.415% in test [1] (setting [7]). In addition, the Potency result in test [2], in test [3], in test [4] and in test [5] was “inactive” each time.

For `C[N+]1(CC2COC(c3ccccc3)(C3CCCCC3)O2)CCCCC1` (configuration not stated), the Potency in test [1] (parasite line A) was 2.82 µM (active); in test [1] (parasite line B), 4.47 µM (active); in test [2] it was 7.08 µM (active); in test [3], 2.51 µM (active); in test [4], 5.01 µM (active); in test [5] it was 7.08 µM (active).

Take `NC(=S)N/N=C/c1cccnc1`: the activity, negative = inhibition is 13.2% in test [1] (setting [6]) and 8.73% in test [1] (setting [7]). In addition, the Potency entry in test [2], in test [3], in test [4] and in test [5] was “inactive” each time.

In the case of `COP(=O)(OC)OC(c1ccc(Cl)cc1)P(=O)(OC)OC` (configuration not stated), the activity, negative = inhibition in test [1] (setting [6]) was 10.6%; in test [1] (setting [7]) it was -3.59%. For the same compound, the Potency entry in test [2], in test [3], in test [4] and in test [5] was “inactive” in each case.

On to `CC(=O)Nc1ccc(CC(=O)O)cc1`, for which the results for the activity, negative = inhibition in test [1] (setting [6]) and in test [1] (setting [7]) were 9.92% and 11.5%, respectively. The Potency entry in test [2], in test [3], in test [4] and in test [5] was “inactive” in each case.

Turning to `CCNC(=O)NCc1cccc(Cl)c1`, the activity, negative = inhibition in test [1] (setting [6]) is 14.6%; in test [1] (setting [7]), 3.44%. Further, the Potency entry in test [2], in test [3], in test [4] and in test [5] was “inactive” in each case.

With `CCCCCCCCOc1ccc(C(=O)c2ccccc2)c(O)c1`, the activity, negative = inhibition in test [1] (setting [6]) was 16.4%; in test [1] (setting [7]), 14.5%. For the same compound, the Potency entry in test [2], in test [3], in test [4] and in test [5] was “inactive” throughout.

As for `O[C@@H](c1cc(C(F)(F)F)nc2c(C(F)(F)F)cccc12)[C@H]1CCCCN1`, the Potency in test [1] (parasite line A) is 0.0316 µM (active); in test [1] (parasite line B) it was 0.0126 µM (active); in test [2] it was 0.0355 µM (active); in test [3], 0.0079 µM (active); in test [4], 0.0112 µM (active); in test [5], 0.02 µM (active).

For `Nc1ccc(S(=O)(=O)NCc2ccccc2)cc1`, the figures for the activity, negative = inhibition in test [1] (setting [6]) and in test [1] (setting [7]) were 4.25% and 6.29%, respectively. For the same compound, the Potency entry in test [2], in test [3], in test [4] and in test [5] was “inactive” in each case.
